Laboratory results reported in PubChem BioAssay AID1159580 (chemical genetic matrix, 2015).
Out of some 5,500 compounds screened, about 2,000 (36%) were called active. About 18% were inconclusive and are not listed. Rule as the data show it: active = normalized growth mostly below about 0.91 (no sharp cut-off); inconclusive = no clear call, values can overlap the other calls; inactive = mostly above about 0.92. Some of the results follow.

Experiment: chemical genetic growth profiling, strain panel (AID 1159580);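 also: tested at 20 µM; growth read once vehicle control cultures reached saturation at 30 °C; 1 = growth at the plate median or of vehicle wells; lower values mean less growth of the strain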
Settings: S. cerevisiae deletion strains, growth OD

Measured: normalized growth

COc1ccc2c(c1)c(CC(=O)O)c(C)n2Cc1ccc(Cl)cc1
inactive: locus YAL013W, strain DEP1, hits give low values 0.994 | locus YAL040C, strain CLN3, hits give low values 0.96 | locus YCL061C, strain MRC1 (second series), hits give low values 1 | locus YDR150W, strain NUM1, hits give low values 1.02 | locus YDR363W, strain ESC2, hits give low values 0.972 | locus YER002W, strain NOP16, hits give low values 0.999 | locus YGR078C, strain PAC10, hits give low values 0.981 | locus YGR229C, strain SMI1, hits give low values 0.941 | locus YMR307W, strain GAS1, hits give low values 1 | locus YNL175C, strain NOP13, hits give low values 0.966 | locus YNL197C, strain WHI3, hits give low values 0.95 | locus YNL224C, strain SQS1, hits give low values 0.981 | locus YNL322C, strain KRE1, hits give low values 0.994 | locus YOR083W, strain WHI5 (second series), hits give low values 0.953 | locus YPL055C, strain LGE1, hits give low values 0.996 | locus YPL241C, strain CIN2, hits give low values 0.994
